Assay outcomes: PubChem, several laboratories
Only some compounds are listed: those with a hit (about 3.4% of all), similar ones and a draw of the others.
H9c2 protect = myocardial damage modulation in H9c2 cells. 360,000 compounds, 0.63% hits. protection from H2O2 cell death, % at 20 µM. H9c2 cardiomyocytes, H2O2 injury protection, ATPLite, 2 h. AID 588492;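 active = compounds giving at least 50% protection of heart cells from peroxide-induced death in the single-dose screen, raw or plate-pattern-corrected value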;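 also: 0% = DMSO wells with peroxide and 100% = DMSO wells without peroxide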
GalR3 antagonist = human GalR3 antagonism | AID 651719 | HEK293 GalR3-CNG cAMP membrane potential fluorescence; galR3 body fused to GalR1 C-terminus | inhibition, % at 3 µM | 360,000 compounds, 0.44% hits;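 active = inhibition above the screen-wide average plus 3 SD, cut at about 13% in these data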;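 also: forskolin and galanin both at EC90 stimulate the cells; cAMP rise reported by CNG channel membrane potential dye signal; 0% = forskolin plus galanin with DMSO and 100% = forskolin alone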
FXN GAA850 act = increases GAA850 frataxin promoter reporter activity; 360,000 compounds, 0.56% hits; activation, % at 6 µM; AID 540364; HEK293 lucGAA850 FXN promoter luciferase reporter, 24 h; percent of 10 µM SAHA response;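 active = activation above the average of all compounds screened plus 3 SD, cutoff fixed separately per campaign, cut at about 7.5% in these data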;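 also: 0% = DMSO wells and 100% = 10 µM SAHA wells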
SMARCA2 activ = SMARCA2 function activation, primary screen. MG213 cells, MMTV-luciferase reporter, dexamethasone, overnight. 370,000 compounds, 1% hits. AID 652017. activation, % at 9.1 µM; in the data active = activation above about 7.8%;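 also: 0% = vehicle wells and 100% = reference activator wells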
NR2F2 inh = blocks human COUP-TFII nuclear receptor. P24468. HEK293T NGFI-A luciferase reporter, luminescence. inhibition, % at 8.6 µM. 370,000 compounds, 0.7% hits;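 active = inhibition above a per-plate cutoff, mean inhibition of test wells between control levels plus 3 SD, cut at about 38% in these data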;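 also: cells cotransfected with COUP-TFII expression vector driving the NGFI-A reporter; 0% = median of COUP-TF2 test wells and 100% = reporter-only cells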
Target sequence (P24468 whole entry, looked up): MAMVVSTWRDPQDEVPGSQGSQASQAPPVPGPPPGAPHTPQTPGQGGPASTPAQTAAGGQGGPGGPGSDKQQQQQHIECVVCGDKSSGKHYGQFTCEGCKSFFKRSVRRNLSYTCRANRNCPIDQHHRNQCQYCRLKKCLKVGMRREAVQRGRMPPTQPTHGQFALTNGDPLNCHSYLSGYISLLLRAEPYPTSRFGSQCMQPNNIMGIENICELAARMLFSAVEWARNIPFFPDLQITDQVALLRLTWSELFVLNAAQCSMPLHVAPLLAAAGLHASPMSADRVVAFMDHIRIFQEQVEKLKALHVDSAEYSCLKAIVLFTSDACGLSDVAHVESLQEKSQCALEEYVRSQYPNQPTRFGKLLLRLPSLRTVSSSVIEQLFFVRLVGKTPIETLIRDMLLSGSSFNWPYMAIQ
Gli-Sufu antag = blocks Gli-Sufu signaling in a luciferase reporter. Sufu-KO-LIGHT fibroblasts, Gli luciferase reporter luminescence. inhibition, % at 5 µM. 340,000 compounds, 0.74% hits;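 active = inhibition above about 55%, limit read from the data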;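 also: 0% = DMSO-treated cells and 100% = wells with medium but no cells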
* = called active by the depositor; . = no result given.

SMILES	H9c2 protect	GalR3 antagonist	FXN GAA850 act	SMARCA2 activ	NR2F2 inh	Gli-Sufu antag
O=C(COC(=O)Cn1[nH]c(=O)c2ccccc2c1=O)NNC(=O)c1ccc(Br)cc1	83*	-3	0	-1	-9	9
COc1cccc(-c2cnc3c(NC(C)=O)cc(-c4cccc(NS(C)(=O)=O)c4)cn23)c1	63*	-6	-1	4	-6	.
Oc1c(CN2CCOCC2)cc(COCc2ccccc2)c2cccnc12	39	0	0	2	8	61*
CCCn1nc(C(=O)Nc2cc(OCC)c(N3CCOCC3)cc2OCC)c2ccccc2c1=O	56*	-1	1	6	7	19
COC(=O)c1cc(-c2cccc(C#N)c2)c(=O)n2c1CCC2	.	.	.	-3	3	.
CC(=O)Nc1ccc(OCC(O)Cn2c3ccccc3c3ccccc32)cc1 (stereo not drawn)	0	-2	2	-5	-25	2
COc1ccc(C)cc1NC(=O)CSc1ccc(-c2ccccn2)nn1	47	0	1	-1	-11	12
O=C(COC(=O)/C=C/c1cn(-c2ccccc2)nc1-c1ccc2c(c1)OCCO2)NC1CCS(=O)(=O)C1 (stereo not drawn)	57*	-7	-2	-2	1	2
COc1ccc(Oc2nc(-c3cccnc3)nc3ccccc23)cc1	3	-6	1	-2	-13	-9
COc1cccc(C(=O)C2CCCN(Cc3cn(CC(N)=O)c4ccccc34)C2)c1 (stereo not drawn)	0	-8	1	-3	11	14
O=[N+]([O-])c1ccc(NC(c2ccccc2)c2ccc3cccnc3c2O)cc1 (stereo not drawn)	35	-2	-11	-4	-15	70*
COC(=O)[C@]12C[C@H](CC(=O)N3CCN(C(=O)c4ccco4)CC3)C(=O)N(Cc3cccc4ccccc34)C1=C[C@H](COCc1ccccc1)O[C@@H]2C	.	.	.	-2	-7	.
Cc1[nH]c2ccccc2c1SCc1nnc(SCc2ccccc2)n1C	-2	-3	0	1	-11	-10
Cc1ccccc1NC(=O)NNC(=O)COc1ccc2ccccc2c1	6	-3	-1	1	-27	0
CC(C)CC(C(=O)NC1CCCCC1)N(Cc1cccs1)C(=O)c1snc(C(N)=O)c1N (stereo not drawn)	51*	-9	-1	1	6	9
CCN(CC(=O)Nc1cc(Cl)ccc1C)C(=O)C1CCN(c2ncnc3sc(C)c(C)c23)CC1	77*	-2	-2	-2	25	.
CCC(Oc1ccccc1)C(=O)Nc1ccccc1C(=O)N1CCCCC1 (stereo not drawn)	50*	1	-2	-2	10	-2
O=C(N/N=C/c1c(O)n(-c2ccccc2Cl)c(=O)c2ccccc12)C1COc2ccccc2O1 (stereo not drawn)	68*	.	2	.	.	1
O=C(CCS(=O)(=O)c1ccccc1)Nc1nc(-c2ccccn2)cs1	51*	.	-2	-2	4	-6
COc1ccc(S[C@]2(C(=O)N3CCOCC3)CC(=O)N(c3ccc(OC)cc3)[C@@H]2c2ccc(OC)cc2)cc1	.	.	.	-6	4	.
O=C(NCCc1ccccc1)OCc1cn(Cc2cccc(C(F)(F)F)c2)nn1	.	.	.	-3	-9	.
OCC1OC(n2cnc3c(NCc4ccco4)ncnc32)C(O)C1O (stereo not drawn)	-1	86*	-2	1	-5	23
O=C(Nc1ncnc2c1ncn2[C@@H]1O[C@H](/C=C/C(=O)N2CCN(c3ccc(F)cc3)CC2)[C@@H](O)[C@H]1O)c1ccccc1	-3	-4	.	0	18	.
COC(=O)c1ccccc1S(=O)(=O)N(Cc1ccco1)Cc1cc2cc(OC)ccc2[nH]c1=O	59*	0	1	6	8	-1
O=c1[nH]c(N2CCN(c3ccccc3)CC2)nc2c1CCCC2	55*	3	-3	-1	-8	0
COc1ccc(-n2c(SCC(=O)Nc3ccccc3-c3ccccc3)nnc2-c2ccco2)cc1	.	.	.	-6	7	.
Cc1ccc(OCCOC(=O)CCc2nc3ccccc3c(=O)[nH]2)cc1	55*	0	2	-2	8	4
CC1Cc2ccccc2N1C(=O)c1cc2c(=O)n3ccccc3nc2n1C (stereo not drawn)	66*	-3	-7	-2	1	7
CCOC(=O)c1ccc2[nH]c(C)c(C)c2c1	-4	-3	5	7.9*	-20	9
Oc1c(Cl)cc(Cl)cc1/C=N/Nc1ncc(Br)cn1	59*	-10	2	-1	-22	51
